An excerpt weighted towards active compounds, which were near 0.82% of everything screened.
RTF Ca sens act = cardiac RTF calcium sensitivity activators, primary screen, biochemical, IANBD-TnC fluorescence, EC20 calcium | actives 0.24% (n = 340,000) | Troponin I, cardiac muscle (Homo sapiens) + Troponin T, cardiac muscle (Homo sapiens) + … | AID 493008, 2010 | activation, % at 7.2 µM | IANBD-labeled TnC RTF fluorescence at EC20 calcium; 0% EC20 calcium, 100% full calcium;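 active = activation above the mean over all tested compounds plus 3 SD, cut at about 30% in these data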;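 also: rise in fluorescence read as greater calcium sensitivity of cardiac thin filaments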
Cardiac RTF inh = cardiac RTF calcium sensitivity inhibitors, primary screen, biochemical, IANBD-TnC fluorescence, EC70 calcium; Troponin I, cardiac muscle (Homo sapiens) + Troponin T, cardiac muscle (Homo sapiens) + …; IANBD-labeled cardiac RTF, Ca2+ fluorescence; inhibition, % at 7.15 µM; actives 0.12% (n = 340,000);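 active = inhibition above the mean inhibition of all tested compounds plus 3 SD, cut at about 17% in these data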;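 also: assay run at fixed EC70 calcium of 1.6 mM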
E coli Lon inh = inhibitors of E. coli Lon protease, primary screen, biochemical, fluorescence polarization; actives 0.42% (n = 360,000); purified E. coli Lon protease; P0A9M0; inhibition, % at 7.94 µM; in the data active = inhibition above about 13%, passing the limit was not always enough;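 also: 0% = enzyme with probe and DMSO and 100% = no enzyme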
Target sequence (P0A9M0 whole entry, looked up): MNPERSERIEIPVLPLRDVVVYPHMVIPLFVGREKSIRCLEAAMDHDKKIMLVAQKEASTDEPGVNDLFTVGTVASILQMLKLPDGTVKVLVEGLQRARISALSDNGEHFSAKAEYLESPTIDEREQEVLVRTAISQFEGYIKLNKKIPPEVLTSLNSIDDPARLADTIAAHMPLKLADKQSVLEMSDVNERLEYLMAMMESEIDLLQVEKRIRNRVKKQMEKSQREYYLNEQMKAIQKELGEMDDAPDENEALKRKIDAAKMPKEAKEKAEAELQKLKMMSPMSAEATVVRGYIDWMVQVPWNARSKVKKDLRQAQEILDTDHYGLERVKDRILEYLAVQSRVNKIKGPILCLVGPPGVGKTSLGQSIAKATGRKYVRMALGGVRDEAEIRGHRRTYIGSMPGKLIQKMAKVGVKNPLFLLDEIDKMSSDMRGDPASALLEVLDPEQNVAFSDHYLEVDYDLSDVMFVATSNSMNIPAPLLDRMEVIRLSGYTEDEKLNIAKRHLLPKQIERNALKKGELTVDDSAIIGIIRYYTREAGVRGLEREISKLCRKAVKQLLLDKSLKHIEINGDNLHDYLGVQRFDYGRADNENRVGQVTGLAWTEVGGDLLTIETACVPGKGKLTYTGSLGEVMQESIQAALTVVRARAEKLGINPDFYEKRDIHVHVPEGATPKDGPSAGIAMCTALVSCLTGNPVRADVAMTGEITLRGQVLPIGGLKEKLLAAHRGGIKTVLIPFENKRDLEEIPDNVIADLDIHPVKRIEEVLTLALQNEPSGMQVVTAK
Keap1-Nrf2 PPI = Keap1-Nrf2 protein-protein interaction inhibitors, primary screen, biochemical, fluorescence polarization, single point | inhibition, % at 9.4 µM | AID 504523, 2011 | Keap1 Kelch-Nrf2 peptide fluorescence polarization, 1536-well | actives 0.15% (n = 340,000) | Kelch-like ECH-associated protein 1 (Homo sapiens), Q14145; in the data active = inhibition above about 12%;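 also: human Keap1 Kelch domain with fluorescein labeled Nrf2 9mer peptide probe; 0% = neutral control wells and 100% = peptide positive control; higher means more block of Keap1 binding to Nrf2 peptide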
LANA DNA inh = inhibitors of KSHV C-LANA binding to DNA, primary screen, biochemical, fluorescence polarization, FAM-LBS DNA, MBP-C-LANA, single point; Kaposi's sarcoma herpesvirus LANA C-terminal domain (residues 932-1162) DNA binding; inhibition, % at 9 µM; actives 0.078% (n = 340,000); AID 504423, 2011;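 active = highest replicate inhibition at or above 60% at 9 µM, even if other replicates fall short; inactive = all replicates below 60% inhibition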;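 also: 0% = neutral control wells and 100% = 4 µM acridine orange control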
eLon confirm = E. coli Lon protease inhibitor retest, confirmation, biochemical, fluorescence polarization; shares compounds with E coli Lon inh; purified E. coli Lon; inhibition, % at 7.94 µM; actives 31% (n = 1,400); in the data active = inhibition above about 16%;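 also: 0% = enzyme with probe and DMSO and 100% = no enzyme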
* hit, by the source's call; x = not tested or not shown; + = active, no number.

SMILES	RTF Ca sens act	Cardiac RTF inh	E coli Lon inh	Keap1-Nrf2 PPI	LANA DNA inh	eLon confirm
N#Cc1cnc(SCC(=O)N2CCCC2)nc1N	-5.0	2.0	14.3*	-3.5	-1.4	-11.1
O=C(NCCCCO)c1ccc2c3c(cccc13)CC2	0.3	-0.1	2.1	-5.6	1.1	x
Cc1c2cc(O)c(=O)cc-2oc2cc(O)c(O)cc12	109.2*	-19.7	48.1*	121.2*	163.7*	196.5*
CN(C)c1ccc2nc3ccc(=O)cc-3sc2c1	x	x	40.2*	x	x	43.6*
CCc1ccc(OCC(=O)NC2CCCCC2)c(Br)c1	-2.6	1.1	36.0*	5.0	0.7	16.5*
COc1ccc(/C=C/C(=O)c2ccc3c(c2)OCO3)c(OC)c1	-3.2	-14.0	-5.4	2.9	0.6	x
CCOC(=O)c1c2c3c(cccc3n(C)c1=O)C(=O)c1ccccc1-2	2.7	-9.0	143.7*	6.6	1.8	65.1*
Cc1nc2c(OCc3ccc(C(F)(F)F)cc3)cccn2c1N(C)Cc1cccs1	x	x	1.3	x	x	x
CC1(C)CC(=O)C2=C(C1)OC1=C(C(=O)CC(C)(C)C1)C2c1ccc(O)cc1O	4.3	0.9	65.1*	-16.0	0.8	95.8*
CN(C)c1ccc(C(=S)N2CCCCC2)cc1	2.1	-0.4	45.6*	1.1	1.9	4.8
CCCCN1C(=O)c2cccc3cc(O)cc(c23)C1=O	0.4	-5.8	32.5*	-1.6	1.3	6.3
Cc1nc(NC(=O)C(C)(C)C)sc1C(=O)Cn1cc(-c2ccc(C(C)(C)C)cc2)nn1	x	x	1.2	x	x	x
Cc1ccc(NC(=O)N(Cc2ccc3c(c2)OCO3)Cc2cc3cc4c(cc3[nH]c2=O)OCCO4)cc1	2.2	5.9	15.4*	-3.0	0.6	5.5
O=C1NC(=S)/C(=C\c2ccc(-c3ccccc3Cl)o2)S1	17.9	-37.5	47.6*	2.5	14.7	20.2*
Cc1cc(C)n2nc(C)c(-c3ccccc3)c2n1	-1.2	-5.7	22.4*	-1.0	0.7	-14.2
Cc1ccc(OCC(=O)N(C)CC(=O)Nc2ccccc2Cl)c([N+](=O)[O-])n1	-3.2	2.8	-0.2	-0.9	-1.1	x
O=C1CCCN1CCCN1CC(C(=O)N(CCO)Cc2ccccc2)CCC1=O (stereo not given)	-2.4	-7.0	-6.8	-5.9	0.3	x
CC12CCCCN1CCCc1c2[nH]c2ccccc12 (stereo not given)	1.0	-32.1	22.4*	0.9	4.2	-1.7
COc1ccccc1-c1ccc2c(c1)C(C)(Cc1ccc(F)c(Cl)c1)C(=O)N2 (stereo not given)	x	x	16.0*	x	x	-7.9
CC(=O)c1ccc(NC(=O)CN2C(=O)NC3(CCc4ccccc43)C2=O)cc1 (stereo not given)	-2.1	1.2	18.9*	2.9	-1.2	-1.1
COc1ccc(C(=O)NNC(=O)Cc2nc3nc(C)cc(C)n3n2)cc1	2.1	-3.3	-15.2	-2.6	1.9	x
CCOC(=O)N1CCC(NC(=O)Cn2c3c(c(-c4ccccc4Cl)cc2=O)CCC3)CC1	3.6	-0.1	19.8*	1.2	-2.2	-9.4
CC(=O)N1CCc2c(sc(NC(=O)C3CCCN3S(=O)(=O)c3cccs3)c2C(N)=O)C1 (stereo not given)	17.1	-15.3	40.5*	0.2	25.2	13.9
CC(=O)N1CC=C2C(C#N)=C(N)C(C#N)(C#N)[C@H](c3ccoc3)[C@H]2C1	7.7	-19.3	30.9*	-6.7	13.4	14.9
O=C(N/N=C\c1ccccc1)c1cccc(C(=O)N/N=C\c2ccccc2)n1	x	x	0.7	x	x	x
SMILES	RTF Ca sens act	Cardiac RTF inh	E coli Lon inh	Keap1-Nrf2 PPI	LANA DNA inh	eLon confirm
CCCc1nc2c(C)cc(Br)cn2c1Cc1ccsc1	x	x	8.9	x	x	x
C=CC[C@]12CCc3sccc3C1N(c1ccc(C(=O)OCC)cc1)C2=O (stereo not given in full)	-2.7	2.9	11.6	1.2	0.3	x
Cc1ccc(-c2[nH]c3cc(C(=O)NCCCn4ccnc4)ccc3c(=O)c2O)cc1	7.3	-8.0	125.0*	2.4	1.7	92.1*
CCOc1cc(/C=C2\SC(=Nc3ccc(CC)cc3)NC2=O)ccc1OCC(=O)O	-5.8	-1.6	-11.3	-2.1	2.7	x
O=C(NCc1ccccc1)c1ccc(S(=O)(=O)NCc2ccco2)cc1	-2.1	3.7	5.8	-1.8	-0.9	x
CCC(C)c1ccc(NC(=O)COC(=O)CCNS(=O)(=O)c2cccs2)cc1 (stereo not given)	-0.8	-10.3	25.9*	-1.8	0.6	45.1*
CC1(C(=O)NS(=O)(=O)C2CC2)CCN(C(=O)c2ccc3c(c2)OCO3)C1 (stereo not given)	x	x	3.9	x	x	x
CCOc1c2ccccc2nn1CCOC	-6.3	-6.3	-14.2	-4.3	1.9	x
O=[N+]([O-])c1cccc(C(=S)N2CCN(c3ccc(F)cc3)CC2)c1	3.0	-6.8	56.1*	-2.4	0.3	1.1
COC(=O)c1ccc(CC2(C)C(=O)Nc3ccc(-c4cccc(C(F)(F)F)c4)cc32)o1 (stereo not given)	x	x	0.1	x	x	x
CCN(C1CCS(=O)(=O)C1)S(=O)(=O)c1ccc(Cl)s1 (stereo not given)	0.1	-3.2	11.2	-2.8	1.0	x
O=C1C(NS(=O)(=O)c2cccs2)=C(N2CCN(c3cccc(Cl)c3)CC2)C(=O)c2ccccc21	6.7	-3.6	19.4*	-7.4	-0.7	32.0*
CC1CCCN(C(=O)CSc2nc3ncccc3[nH]2)C1 (stereo not given)	-3.5	12.3	16.7*	-0.3	-3.0	-1.4
CCC(=O)Nc1nnc(C(C)(C)C)s1	-4.7	1.5	18.3*	-6.9	-0.6	-9.9
Cc1ccc(C(=O)N2CCN(c3ncccn3)CC2)cc1S(=O)(=O)N1CCCCC1	9.6	-17.2	-10.5	-5.2	-0.5	x
Cn1c(=O)c2[nH]c(-c3ccccc3Cl)c(O)c2n(C)c1=O	12.0	-17.4	138.8*	0.4	2.7	13.3
CC(C)n1nnnc1C1c2ccccc2C(=O)N1C1CC1 (stereo not given)	x	x	-0.1	x	x	x
CCCc1cc(C(=O)Nc2ccc(C(=O)c3ccc(C)cc3)cc2)n(C)n1	3.8	-12.3	11.9	2.8	-0.4	x
CC(CC(=O)Nc1ccc(Cl)c(S(=O)(=O)N2CCOCC2)c1)c1ccccc1 (stereo not given)	1.7	-3.4	6.1	-6.0	0.1	x
COc1ccc(C(=O)NCC(C)(C)N2CCOCC2)cc1S(=O)(=O)N1CCCC1	4.4	-3.8	-8.8	1.0	0.1	x
O=C1N[C@@H](Cc2ccccc2)C(=O)N2[C@@H]3N(S(=O)(=O)c4ccccc4)c4ccccc4[C@]3(Br)C[C@@H]12	-1.5	-9.1	-4.5	1.5	0.2	x

Screening results from PubChem.
